Here are results for 38 compounds from PubChem BioAssay (NCI).

Structures are written as SMILES. About 83,000 compounds went through this panel and 20% of them were active in at least one assay; those are over-represented in the sample as a whole.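 Percent growth is the endpoint: 0 to 100 indicates growth inhibition (40 means 60% inhibition), 0 means no net growth, and negative values indicate cell death.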 The source made the active and inactive calls. The calls were made as follows: active = growth percent below 10; inactive = the rest.

One experiment has as its system RXF 393 renal. The experiment is described as follows: NCI-60 one-dose screen, 48 h (100 = growth as untreated, 0 = no growth, -100 = all killed). The settings on record: 10 µM unless noted.
As for `COc1ccc(C2=Nc3c(N)ncnc3NC(c3ccc4c(c3)OCO4)C2)cc1` (stereo unspecified), the growth was 66% (inactive).
On the same count and under the same terms, under `COc1ccc2occ(C3=C(c4c[nH]c5ccccc45)C(=O)N(O)C3=O)c2c1` stands 107% (inactive).
Still for that read-out and setting: the figure for `NCCCNc1nc2ccccc2c2c(=O)c3cccc(Cl)c3sc12` is 29.5% (inactive); for `O=c1c2cc(F)ccc2sc2c(NCCN3CCCCC3)nc3ccccc3c12` it is 39.7% (inactive).
The same measure, in the same setting: the figure for `Cc1ccc2c(c1)Sc1c(ccc3ccccc13)N2` is 63.6% (inactive); for `CCCCCCCCCCCCCCCCCCOc1ccc(CC(=O)OCC[N+]2(C)CCCC2)cc1` it is 101% (inactive); for `CC(=O)OC[C@H]1OC(Sc2sc(C(=O)c3ccc(Br)cc3)c(N)c2-c2nc3ccccc3s2)[C@H](OC(C)=O)[C@@H](OC(C)=O)[C@@H]1OC(C)=O` (stereo partly specified) it is 70.8% (inactive).
Consider `O=C(O)c1ccc2c(c1)CCC2`, for which the growth was 120% (inactive).
The same measure, in the same setting: the figure for `COc1ccc(-c2[nH]c(=S)n(C(CC3(C)NCC(=O)N3n3c(-c4ccccc4)cc(C)nc3=S)c3ccc(OC)cc3)c(=O)c2Br)cc1` (stereo unspecified) is 65.5% (inactive); for `C[C@H](NC(=O)[C@@H]1CSSC[C@@H](NC(=O)c2nc3ccccc3cc2O)C(=O)NCC(=O)N1C)c1ccccc1` it is -27.4% (active).
For the compound `CCc1ccccc1-n1c(-c2ccc(Cl)cc2)cc(-c2ccc(Cl)cc2)c(C#N)c1=O`, the growth was 93.3% (inactive).
On to `COCCc1ccc(OCC(O)CNC(C)C)cc1` (stereo unspecified), for which the growth was 128% (inactive).
The same measure, in the same setting: under `COc1ccc(/C=C/c2c(C(=O)/C=C/c3cccs3)c(C)nc3ccccc23)cc1` stands 77.4% (inactive).
For `COc1ccc(-c2nc3c(N)c(CO)c(C)nc3o2)cc1`, the growth is 96% (inactive).
For the compound `CC(C)C(=O)Nc1n[nH]c2cc(-c3cccc(NS(=O)(=O)C4CC4)c3)ccc12`, the growth was 88.9% (inactive).
On the same count and under the same terms, the figure for `COc1ccc(-c2nc3ccc4[nH]ncc4c3c3c2CCCC3)cc1B(O)O` is 6.38% (active).
For the compound `COc1cc(OC)cc(C2CC(=O)Nc3c2c(C)nn3-c2nc3ccccc3[nH]2)c1` (stereo unspecified), the growth is -0.824% (active).
The same measure, in the same setting: under `CCOC(=O)c1c2ncccc2n2c(=O)n(-c3ccccc3C)nnc12` stands 107% (inactive).
As to `CCN(CCNc1ccc(C)c2sc3ccccc3c(=O)c12)CC(C)(C)O`, the growth was 74.7% (inactive).
On the same count and under the same terms, under `CCCCNC(=O)Oc1ccc2c(=O)c3sc4c(=O)c5ccccc5c(=O)c4c3c(=O)c2c1` stands -87.1% (active); under `O=C(NCCCNc1cc(-c2cn(-c3ccccc3)nc2-c2cccc(O)c2)ccn1)c1ccc(F)cc1`, 15.9% (inactive); under `CC(C)=C[C@@H]1c2c(c3ccccc3n(C)c2=O)O[C@H]2c3c(c4ccccc4n(C)c3=O)OC(C)(C)[C@@H]12`, 88.9% (inactive).
For `CCN1CCN(c2nc(C)cc(NCc3cc(Nc4ccnc5cc(Cl)ccc45)ccc3F)n2)CC1`, the growth was -10.8% (active).
In the case of `COc1ccc2c(c1)O/C(=C\c1cccc(OCC(=O)Nc3nc4ccccc4s3)c1)C2=O`, the growth was -29.3% (active).
Take `Cc1nn(-c2ccccc2)c(Oc2ccc(Cl)cc2)c1/C=N\N=c1/sc2ccccc2n1C`: the growth was 94.2% (inactive).
The same measure, in the same setting: the figure for `COc1cc(C2NC(=O)c3ccccc3N2)ccc1OCCCCCOc1c(OC)cc(C2=NOC(c3cc(OC)c(OC)c(OC)c3)C2)cc1OC` (stereo unspecified) is 104% (inactive); for `COc1cc(C2CC(=O)Nc3c2c(C)nn3-c2nc3ccccc3[nH]2)c(OC)c(OC)c1OC` (stereo unspecified) it is 61.5% (inactive); for `CC1(C)OC2C(CO[Si](C)(C)C(C)(C)C)OC(n3c(I)c(C#C[Si](C)(C)C)c(=O)[nH]c3=O)C2O1` (stereo unspecified) it is -32.9% (active).
As to `CC(=O)N1C(=S)NC(=O)C1Cn1c(-c2ccccc2)nc2ccccc21` (stereo unspecified), the growth was 96.5% (inactive).
In the case of `COCN1CCC2N(COC)CCC3N(COC)CCC1N23` (stereo unspecified), the growth is 112% (inactive).
On the same count and under the same terms, the figure for `C=CC(=O)Nc1cccc(Oc2nccc(Nc3nnc(C4CC4)s3)n2)c1` is 86.1% (inactive); for `COc1ccc(N=Nc2ccc(O)c(=O)cc2)cc1` it is 29.7% (inactive).
Consider `C=C1C(=O)O[C@H]2[C@H]1CC/C(COC(=O)C(=O)c1cn(C)c3ccc(OC)cc13)=C\CC[C@@]1(C)O[C@@H]21`, for which the growth was -94.8% (active).
On to `COc1cccc(-c2nn(-c3ccccc3)cc2-c2ccnc(NCCNC(=O)Nc3ccccc3)c2)c1`, for which the growth is 63.5% (inactive).
Same read-out and setting: the figure for `COC(=O)[C@]12CC[C@@H](C)[C@H](C)[C@@H]1C1=CC[C@@H]3[C@@]4(C)C(C=O)=C[C@@](C)(COC(C)=O)[C@@H]4[C@H](O)C[C@@]3(C)[C@]1(C)CC2` is -82% (active).
As for `O=C(Nc1cccc(Cl)c1)c1cc(N=Nc2ccc([N+](=O)[O-])cc2Cl)ccc1O`, the growth is 29.6% (inactive).
Turning to `COc1ccc(C2c3ccc4ccccc4c3Oc3nc(C)[nH]c(=O)c32)cc1` (stereo unspecified), the growth is 108% (inactive).
Same read-out and setting: under `COC(=O)c1ccc(C2Nc3ccc(S(=O)(=O)Nc4ccc(C)c(C)c4)cc3C3OCCC23)cc1` (stereo unspecified) stands 101% (inactive).

Another experiment relates to SF-268 CNS. The experiment is described as above. The settings on record: 10 µM unless noted.
With `COc1ccc(C2=Nc3c(N)ncnc3NC(c3ccc4c(c3)OCO4)C2)cc1` (stereo unspecified), the growth is 89.6% (inactive).
As to `COc1ccc2occ(C3=C(c4c[nH]c5ccccc45)C(=O)N(O)C3=O)c2c1`, the growth is 91.8% (inactive).
`NCCCNc1nc2ccccc2c2c(=O)c3cccc(Cl)c3sc12`: the growth was 26.5% (inactive).
For the compound `O=c1c2cc(F)ccc2sc2c(NCCN3CCCCC3)nc3ccccc3c12`, the growth was 49.7% (inactive).
Turning to `Cc1ccc2c(c1)Sc1c(ccc3ccccc13)N2`, the growth is 59.5% (inactive).
Still for that read-out and setting: under `CCCCCCCCCCCCCCCCCCOc1ccc(CC(=O)OCC[N+]2(C)CCCC2)cc1` stands 104% (inactive); under `CC(=O)OC[C@H]1OC(Sc2sc(C(=O)c3ccc(Br)cc3)c(N)c2-c2nc3ccccc3s2)[C@H](OC(C)=O)[C@@H](OC(C)=O)[C@@H]1OC(C)=O` (stereo partly specified), 60.9% (inactive); under `O=C(O)c1ccc2c(c1)CCC2`, 111% (inactive).
The same measure, in the same setting: the figure for `COc1ccc(-c2[nH]c(=S)n(C(CC3(C)NCC(=O)N3n3c(-c4ccccc4)cc(C)nc3=S)c3ccc(OC)cc3)c(=O)c2Br)cc1` (stereo unspecified) is 75.6% (inactive).
Still for that read-out and setting: under `C[C@H](NC(=O)[C@@H]1CSSC[C@@H](NC(=O)c2nc3ccccc3cc2O)C(=O)NCC(=O)N1C)c1ccccc1` stands 17.6% (inactive); under `CCc1ccccc1-n1c(-c2ccc(Cl)cc2)cc(-c2ccc(Cl)cc2)c(C#N)c1=O`, 83.6% (inactive).
On to `COCCc1ccc(OCC(O)CNC(C)C)cc1` (stereo unspecified), for which the growth was 104% (inactive).
Regarding `COc1ccc(/C=C/c2c(C(=O)/C=C/c3cccs3)c(C)nc3ccccc23)cc1`, the growth is 85.3% (inactive).
Turning to `COc1ccc(-c2nc3c(N)c(CO)c(C)nc3o2)cc1`, the growth is 94.9% (inactive).
Same read-out and setting: under `CC(C)C(=O)Nc1n[nH]c2cc(-c3cccc(NS(=O)(=O)C4CC4)c3)ccc12` stands 76.1% (inactive); under `COc1ccc(-c2nc3ccc4[nH]ncc4c3c3c2CCCC3)cc1B(O)O`, 56.3% (inactive); under `COc1cc(OC)cc(C2CC(=O)Nc3c2c(C)nn3-c2nc3ccccc3[nH]2)c1` (stereo unspecified), 29.3% (inactive).
Take `CCOC(=O)c1c2ncccc2n2c(=O)n(-c3ccccc3C)nnc12`: the growth is 117% (inactive).
As to `CCN(CCNc1ccc(C)c2sc3ccccc3c(=O)c12)CC(C)(C)O`, the growth is 83.3% (inactive).
Same read-out and setting: under `CCCCNC(=O)Oc1ccc2c(=O)c3sc4c(=O)c5ccccc5c(=O)c4c3c(=O)c2c1` stands -48.1% (active).
Same read-out and setting: under `O=C(NCCCNc1cc(-c2cn(-c3ccccc3)nc2-c2cccc(O)c2)ccn1)c1ccc(F)cc1` stands 31.3% (inactive); under `CC(C)=C[C@@H]1c2c(c3ccccc3n(C)c2=O)O[C@H]2c3c(c4ccccc4n(C)c3=O)OC(C)(C)[C@@H]12`, 86.1% (inactive); under `CCN1CCN(c2nc(C)cc(NCc3cc(Nc4ccnc5cc(Cl)ccc45)ccc3F)n2)CC1`, 16.6% (inactive).
Same read-out and setting: under `COc1ccc2c(c1)O/C(=C\c1cccc(OCC(=O)Nc3nc4ccccc4s3)c1)C2=O` stands 24.2% (inactive); under `Cc1nn(-c2ccccc2)c(Oc2ccc(Cl)cc2)c1/C=N\N=c1/sc2ccccc2n1C`, 79.6% (inactive); under `COc1cc(C2NC(=O)c3ccccc3N2)ccc1OCCCCCOc1c(OC)cc(C2=NOC(c3cc(OC)c(OC)c(OC)c3)C2)cc1OC` (stereo unspecified), 67.4% (inactive).
As to `COc1cc(C2CC(=O)Nc3c2c(C)nn3-c2nc3ccccc3[nH]2)c(OC)c(OC)c1OC` (stereo unspecified), the growth is 50.9% (inactive).
In the case of `CC1(C)OC2C(CO[Si](C)(C)C(C)(C)C)OC(n3c(I)c(C#C[Si](C)(C)C)c(=O)[nH]c3=O)C2O1` (stereo unspecified), the growth is 108% (inactive).
`CC(=O)N1C(=S)NC(=O)C1Cn1c(-c2ccccc2)nc2ccccc21` (stereo unspecified): the growth was 99.2% (inactive).
Same read-out and setting: the figure for `COCN1CCC2N(COC)CCC3N(COC)CCC1N23` (stereo unspecified) is 104% (inactive); for `C=CC(=O)Nc1cccc(Oc2nccc(Nc3nnc(C4CC4)s3)n2)c1` it is 89.8% (inactive); for `COc1ccc(N=Nc2ccc(O)c(=O)cc2)cc1` it is 22.3% (inactive).
The same measure, in the same setting: the figure for `C=C1C(=O)O[C@H]2[C@H]1CC/C(COC(=O)C(=O)c1cn(C)c3ccc(OC)cc13)=C\CC[C@@]1(C)O[C@@H]21` is -40.6% (active).
The same measure, in the same setting: under `COc1cccc(-c2nn(-c3ccccc3)cc2-c2ccnc(NCCNC(=O)Nc3ccccc3)c2)c1` stands 60.9% (inactive); under `COC(=O)[C@]12CC[C@@H](C)[C@H](C)[C@@H]1C1=CC[C@@H]3[C@@]4(C)C(C=O)=C[C@@](C)(COC(C)=O)[C@@H]4[C@H](O)C[C@@]3(C)[C@]1(C)CC2`, 1.2% (active).
As to `O=C(Nc1cccc(Cl)c1)c1cc(N=Nc2ccc([N+](=O)[O-])cc2Cl)ccc1O`, the growth is 90.6% (inactive).
For `COc1ccc(C2c3ccc4ccccc4c3Oc3nc(C)[nH]c(=O)c32)cc1` (stereo unspecified), the growth is 94.3% (inactive).
On the same count and under the same terms, the figure for `COC(=O)c1ccc(C2Nc3ccc(S(=O)(=O)Nc4ccc(C)c(C)c4)cc3C3OCCC23)cc1` (stereo unspecified) is 78% (inactive).
